This is an account of results in PubChem BioAssay AID759 (NMMLSC, 2007).

Among all 190,000 compounds or so, about 270 (0.14%) were called active. Another 2% or so got no clear call; they are omitted. The list comes from a sample in which actives are over-represented; it also holds similar structures and randomly drawn compounds. Unmarked numbers belong to inactive results.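 The calls were made as follows: active = GTP binding activity at least 20% away from the 100% baseline, either lowered as inhibitor or raised as activator; inconclusive = flagged as likely green fluorescent, judged across all proteins in the well; inactive = the rest.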

This assay deals with GTPase HRas (Homo sapiens) (UniProt P01112). Kind of assay: HRas wt fluorescent GTP binding changes, either direction – biochemical, wildtype, bead-based flow cytometry, multiplex, primary screen (AID 759).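 Also: 0% = unlabeled GTP competition control and 100% = no-compound control.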 As to conditions: GST-Ras wt beads, Bodipy-FL-GTP binding, at 10 µM, actives lie on both sides. In general terms: Flow cytometry measures light scatter and fluorescence of single cells or particles in a stream.
Sequence of GTPase HRas (Homo sapiens) (P01112 whole entry, looked up): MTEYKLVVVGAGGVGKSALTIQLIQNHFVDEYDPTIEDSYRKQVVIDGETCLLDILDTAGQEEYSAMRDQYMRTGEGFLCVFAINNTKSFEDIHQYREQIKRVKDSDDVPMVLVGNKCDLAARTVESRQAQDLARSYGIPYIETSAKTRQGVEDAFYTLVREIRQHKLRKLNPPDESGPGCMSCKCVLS
Regarding `O=C(NC(=S)Nc1ccc(S(=O)(=O)N2CCOCC2)cc1)c1ccccc1[N+](=O)[O-]`, the GTP binding activity is 95%.
For `Nn1c(SCC(=O)Nc2nccs2)nncc1=O` the value was 96%; for `O=C(NCc1nnc(SCC(=O)N2CCC(Cc3ccccc3)CC2)o1)c1ccco1`, 98%.
Under `O=C(OCC1O[C@@H](OC(=O)c2cc(O)c(O)c(O)c2)[C@@H](OC(=O)c2cc(O)c(O)c(O)c2)[C@@H](OC(=O)c2cc(O)c(O)c(O)c2)[C@@H]1OC(=O)c1cc(O)c(O)c(O)c1)c1cc(O)c(O)c(O)c1` (some centres undefined) stands 79% (active); under `CCn1cc(-c2cc(C(=O)O)on2)c(C)n1`, 95%.
With `COc1cc(/C=C2/C(=O)ON=C2C)ccc1OCc1cccc(F)c1`, the GTP binding activity is 91%.
`O=C(CN(C(=O)c1csnn1)c1cccc(F)c1)NCc1ccc(F)cc1`: the GTP binding activity is 99%.
Under `O=C(CCN1CCCCC1)N=Nc1c(O)[nH]c2ccccc12` stands 98%; under `CCSc1nc(C)c(CCOc2cccc(C)c2)c(=O)[nH]1`, 98%; under `Cc1sc2c(c1C)c(=O)n(-c1ccccc1)c(=O)n2CC(=O)NCC1CCCO1` (centres undefined), 98%.
`Cc1ccc(C(=O)O)cc1NC(=O)c1ccc(Cn2nc(C)c(Cl)c2C)o1`: the GTP binding activity is 100%.
On to `COc1c(F)c(F)c(C(=O)O)c(Nc2ccccc2C)c1F`, for which the GTP binding activity was 98%.
Under `CSc1ccc(/C=N\NC(=O)CC(=O)NC(C)C)cc1` stands 94%; under `CCC(C)NC(=O)Cn1nc(C(F)(F)F)c2c1CCC2` (centres undefined), 100%.
For `Cc1ccc(CN(Cc2cccnc2)C(=S)Nc2cccc(Cl)c2C)cc1` the value was 95%; for `COc1ccc(S(=O)(=O)N2CCOCC2)cc1C(=O)Nc1nc2ccccc2s1`, 75% (active); for `Cc1cccc(-n2c(Cc3cc(=O)[nH]c(=O)[nH]3)nnc2SCC(=O)Nc2cccc(C(F)(F)F)c2)c1`, 102%.
Regarding `O=C(COC(=O)c1cnc(Cl)c(Cl)c1)NCc1ccco1`, the GTP binding activity is 97%.
Regarding `CN1CCN(C(=O)N2c3ccccc3CCc3ccccc32)CC1`, the GTP binding activity is 102%.
For `NNC(=O)c1cnn(-c2ccccc2)c1C(F)(F)F` the value was 98%; for `Cc1cccc(NC(=S)Nc2ccc(Cl)c(Cl)c2)c1`, 95%.
On to `CC(=O)N(CN1C(=O)C2C3C=CC(C3)C2C1=O)c1cccc(Cl)c1` (centres undefined), for which the GTP binding activity was 93%.
Under `CC1(C)CC(=O)C(CC(=O)N2CCC(Cc3ccccc3)CC2)C(=O)C1` stands 96%.
In the case of `CCn1c(SCc2cc(=O)n3ccsc3n2)nc2ccccc21`, the GTP binding activity was 102%.
For `COC(=O)c1nc(NC(=O)c2ccc(F)cc2)n[nH]1` the value was 98%.
Take `COc1ccccc1CC(NC(C)=O)C(=O)NC1CCN(C(=O)Nc2ccccc2Cl)CC1` (centres undefined): the GTP binding activity was 101%.
For `COC(=O)c1cccnc1NC(=S)NC(C)C` the value was 95%; for `Cc1nn(CC#N)c(=O)n1N(C)c1ncc(C(F)(F)F)cc1Cl`, 99%.
For `CC(=O)c1ccc(N=C2SCCCN2C(=O)C2CCCCC2)cc1` the value was 97%.
For `COC(=O)Cc1c(O)ccn(Cc2cccc(C(F)(F)F)c2)c1=O` the value was 96%.
Regarding `CCOc1ccccc1/C=N/NC(=O)CNC(=O)COc1ccccc1`, the GTP binding activity was 97%.
For `O=C(NCc1ccncc1)C(=O)NCc1ccco1` the value was 97%; for `COc1cc(C(=O)Nc2cc(C(F)(F)F)ccc2-n2cncn2)cc(OC)c1OC`, 96%.
Under `NC(=O)c1ccccc1NC(=O)c1ccccc1F` stands 101%.
For `O=C(CCN1C(=O)c2ccncc2C1=O)Nc1cc(F)ccc1F` the value was 92%; for `C=CCN(CC=C)S(=O)(=O)c1ccc(C(=O)Nc2sc3c(c2C(N)=O)CCCCC3)cc1`, 103%; for `Nc1nnc(SCn2nnc3ccccc3c2=O)s1`, 95%.
For `CCC(=O)/C(=C(/O)c1ccccc1)c1nc2ccccc2[nH]1`, the GTP binding activity is 98%.
Under `Nc1ccc(Cl)c(S(=O)(=O)Nc2ccccc2Cl)c1` stands 98%; under `O=C(O)c1ccc2c3c(cccc13)C(=O)N(OS(=O)(=O)c1ccccc1)C2=O`, 84%.
Regarding `Cc1[nH]c2ccccc2c1-c1ccc(Cl)nn1`, the GTP binding activity is 96%.
Under `CSc1ncccc1C(=O)NC1CCCCCC1` stands 98%.
Under `Cc1ccc(NC(=S)NC(=O)c2ccc(-c3ccccc3)cc2)c(C)c1` stands 100%.
For `CCOC(=O)c1sc(NC(=O)c2cc(S(=O)(=O)N3CCOCC3)ccc2C)nc1C` the value was 100%; for `CNC(=S)NNC(=O)c1cccn(Cc2ccccc2)c1=O`, 97%; for `CSc1nsc(SC)c1NC(=O)OC1CCCCC1`, 39% (active).
For `Cc1cccc(C(=O)N2CCC(c3nc4ccccc4s3)CC2)c1`, the GTP binding activity is 95%.
With `S=c1ccc2ccccc2[nH]1`, the GTP binding activity was 98%.
As to `CN(C(=O)CSc1nncc2ccccc12)C1CCCCC1`, the GTP binding activity was 96%.
Take `C=CCNC(=O)CC12CC3CC(C1)CC(CC(=O)NCC=C)(C3)C2`: the GTP binding activity was 99%.
For `O=C(COc1ccccc1Cl)Nc1ccc(C(=O)c2ccc(C(=O)O)cc2)cc1` the value was 100%; for `CN1C(=O)/C(=N/OC(=O)c2ccccc2Br)c2ccccc21`, 91%.
For `Cc1cc(C)nc(NNC2=CC(=O)CC(C)(C)C2)n1` the value was 99%; for `CCOc1ccc(OCc2cccc(C(=O)N(CC)CC)c2)cc1`, 98%; for `Cc1ccc(CSc2nc3[nH]ncc3c(=O)[nH]2)cc1`, 78% (active).
For `COc1cccc(OC)c1C(=O)NC(=S)NCc1ccco1` the value was 95%; for `O=C(Nc1ccc(N2CCN(C(=O)C3CC3)CC2)cc1)c1cccs1`, 95%; for `O=c1/c(=C/c2ccc(CNS(=O)(=O)c3ccccc3)o2)sc2n1CCN=2`, 78% (active).
On to `Cc1ccc(SCCC(=O)NCc2ccccn2)cc1`, for which the GTP binding activity is 99%.
For `COc1ccc(/C=C(\C#N)C(=O)ONC2=NCCCCC2)cc1` the value was 97%.
For `CC1Cc2ccccc2N1C1=CC(=O)CC(C)(C)C1` (centres undefined) the value was 99%; for `Nc1ncnc(Nc2cccc(Cl)c2Cl)n1`, 97%; for `CCOC(=O)c1nc(Nc2ccc(C(=O)OC)cc2)c2ccccc2n1`, 77% (active).
`Cc1ccc(S(=O)(=O)N(C)c2ccc(OCC(=O)NC3=NCCS3)cc2)cc1`: the GTP binding activity was 99%.
Consider `Cc1cc(OC(=O)c2ccccc2Cl)ccc1N1C(=O)CCC1=O`, for which the GTP binding activity is 97%.
Under `CSc1ncccc1C(=O)OCc1ccc(Br)cc1` stands 96%; under `CC(C)(C)n1nc2c(c1NC(=O)c1cc3ccccc3o1)CSC2`, 96%.
For `COc1ccc(S(=O)(=O)N2CCOCC2)cc1NC(=O)CSc1ncnc2ccccc12` the value was 93%.
Consider `Cc1ccc(CC(=O)Nc2cccc(C#N)c2)cc1`, for which the GTP binding activity was 98%.
With `O=C(O)/C=C/c1cn(Cc2ccccc2)nc1-c1cccs1`, the GTP binding activity is 120% [activator] (active).
Under `O=C1CCC/C(=N\NC(=O)NC2CCCCC2)C1` stands 97%; under `O=C(Nc1ccccc1F)c1ccccc1-c1ccc(C(F)(F)F)cc1`, 104%; under `C/C=N/NC(=O)CCCC(=O)N/N=C/C`, 103%.
Under `CNC(=O)C(=O)N/N=C/c1ccccn1` stands 95%.
Under `COC(=O)c1ccc(/C=N/OCC(=O)Nc2cc(F)ccc2F)cc1` stands 95%; under `CCN(CC)c1ccc2c(Nc3ccccc3)c(C=O)c(=O)oc2c1`, 93%; under `C=C(C)C1CC=C(C)/C(=N/NC(=O)CCCNc2cccc(C)c2)C1` (centres undefined), 96%.
`O=C(CN1CCN(S(=O)(=O)/C=C/c2ccccc2)CC1)Nc1ccc(N2CCOCC2)cc1`: the GTP binding activity is 99%.
For `CC(C)OCCCNC(=S)N1CCC(C(=O)c2ccc3c(c2)OCCO3)CC1` the value was 95%.
For `COc1ccc(Cc2nnc(NC(=O)c3cc(OC)c(OC)c(OC)c3)s2)cc1OC` the value was 94%.
Turning to `O=C(Nc1ccc(N2CCOCC2)cc1)c1ccc2c(c1)OCO2`, the GTP binding activity was 99%.
Under `C=CCn1c(COc2ccc(F)cc2)nnc1SCC(=O)Nc1cccc(S(N)(=O)=O)c1` stands 96%.
Take `Cc1cccc(C(=O)Nc2ccc3c(c2)C(=O)N(CC(C)C)C3=O)c1`: the GTP binding activity is 96%.
Take `CCC(CC)NC(=O)CSc1nnc(-c2c[nH]c3ccccc23)o1`: the GTP binding activity is 92%.
Under `CCc1nnc(NC(=O)CSc2nc(SC)ns2)s1` stands 99%.
Take `CN1CCN(CCCCOc2ccccc2-c2ccccc2)CC1`: the GTP binding activity is 99%.
For `COc1ccc(NC(=O)c2c(SC)nsc2SC)cc1` the value was 101%; for `CC(CC(=O)O)CC(=O)NNC(=O)c1cccc(Br)c1` (centres undefined), 95%; for `N#CC1=C(N)Oc2[nH]c(=S)[nH]c(=O)c2C12C(=O)Nc1ccccc12` (centres undefined), 96%.
As for `Cn1c(-c2ccc(F)cc2)cnc1SCC(=O)NNC(=O)Cc1ccccc1`, the GTP binding activity is 99%.
For `Cc1ccc(NC(=O)c2oc3ccccc3c2C)c([N+](=O)[O-])c1` the value was 101%; for `O=C1CC(c2c(F)cccc2Cl)C(n2cncn2)C(O)=C1C1NCCc2ccccc21` (centres undefined), 94%; for `CCc1ccc(NC(=O)C(=O)N/N=C(\C)CC(=O)NCCOC)cc1`, 96%.
As to `COc1cc2nc(CN(C)Cc3ccc(F)cc3)[nH]c(=O)c2cc1OC`, the GTP binding activity is 97%.
For `CCc1ccc(Nc2nnc(SCC(=O)c3ccc4c(c3)NC(=O)CO4)s2)cc1` the value was 99%.
On to `O=C(Nc1ccc(-c2ccc3nncn3n2)cc1)C1CCCCC1`, for which the GTP binding activity is 99%.
For `COC(=O)c1ccc(NC(=O)c2cc(Cl)ccc2OC)cc1` the value was 96%.
In the case of `C=C(C)CNC(=S)N/N=C/c1ccccc1OCC(=O)O`, the GTP binding activity is 95%.
For `FC(F)(F)c1cccc(Cc2noc(CN3CCC(N4CCCCC4)CC3)n2)c1` the value was 104%.
